Data taken from PubChem BioAssay AID624330 (Southern Research Specialized Biocontainment Screening …, 2012).
“And” between values parts separate entries of the source, which are not always exact repeats. Equal values may be shown once. About 2,100 (0.62%) of roughly 340,000 compounds were called active.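 How the source made its calls: active means first-screen hits whose inhibition reached a set limit at any dose in the follow-up dose series; inconclusive means inhibition above the set first-screen limit but never retested; inactive means the rest.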 The list is a sample of the results. Potency and affinity values are given separately.

These compounds were tested against Rac GTPase-activating protein 1 (Homo sapiens) (UniProt Q9H0H5) (assay: MgcRacGAP GTPase-activating activity inhibitors, confirmation, biochemical, ADP Hunter fluorescence, primary and confirmatory (AID 624330;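 further: fluorescence reports GDP produced by GAP-driven GTP hydrolysis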)). Details: MgcRacGAP-stimulated Rac1 GTP hydrolysis, at 30 µM, stronger effect = higher value, GST-tagged Rac1 F28L mutant substrate.
Sequence of Rac GTPase-activating protein 1 (Homo sapiens) (Q9H0H5 whole entry, looked up): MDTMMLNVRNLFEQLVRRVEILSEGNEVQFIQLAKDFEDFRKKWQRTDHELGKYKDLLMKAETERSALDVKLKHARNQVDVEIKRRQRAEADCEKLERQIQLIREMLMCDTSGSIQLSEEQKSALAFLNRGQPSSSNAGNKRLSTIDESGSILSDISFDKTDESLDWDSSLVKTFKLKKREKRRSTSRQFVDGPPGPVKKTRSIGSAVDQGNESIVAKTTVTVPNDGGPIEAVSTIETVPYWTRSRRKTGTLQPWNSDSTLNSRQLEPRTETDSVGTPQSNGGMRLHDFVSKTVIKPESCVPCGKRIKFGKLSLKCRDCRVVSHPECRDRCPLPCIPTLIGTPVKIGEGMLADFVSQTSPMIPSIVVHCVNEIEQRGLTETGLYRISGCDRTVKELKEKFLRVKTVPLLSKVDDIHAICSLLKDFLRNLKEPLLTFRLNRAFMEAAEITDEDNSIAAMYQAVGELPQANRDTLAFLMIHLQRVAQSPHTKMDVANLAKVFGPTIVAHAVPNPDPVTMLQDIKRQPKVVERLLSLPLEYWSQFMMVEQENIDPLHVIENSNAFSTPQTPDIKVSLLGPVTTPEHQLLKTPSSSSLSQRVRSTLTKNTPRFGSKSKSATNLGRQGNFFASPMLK

inhibition, inactive:
COc1ccc(C(=O)NCC(=O)N/N=C(\C)c2ccco2)cc1OC -0.25%
CCOC(=O)CNc1nc(Cl)nc(Nc2ccc(Cl)cc2)n1 -8.39%
CCCCn1nnc(N(C(=O)c2cccs2)C(=O)c2cccs2)n1 -4.48%
CC(C)CC(=O)NC(=S)Nc1ccc(N2CCOCC2)c(Cl)c1 2.66%
S=C(c1ccc(-c2ccc(Cl)cc2Cl)o1)N1CCCCC1 10.8%
O=C(COc1ccc(Cl)cc1)NNC(=O)c1ccncc1 8.55%
Cc1ccc(NC(=O)c2sccc2C)cc1S(=O)(=O)N(C)C 11.1%
COc1ccc2c(c1)C1NC(=S)N[C@@](C)(O2)C1C(=O)Nc1ccccc1 (some centres undefined) 9.66%
COc1nn(CC(=O)N2N=C(C(F)F)CC2(O)C(F)F)cc1[N+](=O)[O-] (centres undefined) 5.35%
CC(C)CN1CCC(=O)N([C@H](CN=[N+]=[N-])Cc2ccccc2)CC1 7.37%
O=C(NN=Cc1cc([N+](=O)[O-])ccc1O)c1cccc2ccccc12 4.07%
COc1ccc(/C=N/NC(=O)NC23CC4CC(CC(C4)C2)C3)c(OC)c1 0.89%
O=C(N/N=C/c1ccccc1O)NC12CC3CC(CC(C3)C1)C2 7.17%
COc1ccccc1N1CCN(C2CCCN(C(=O)c3ccsc3)C2)CC1 (centres undefined) 9.49%
Cc1nnc(SCC(=O)NNC(=O)COc2ccc(Cl)cc2)s1 3.46%
CCN(CC)c1ccc(C(=C2C=CC(=[N+](CC)CC)C=C2)c2ccc(S(=O)(=O)O)cc2S(=O)(=O)[O-])cc1 25.4%
CCN(CC)c1ccc(C(=O)NNC(=O)CCNC(=O)c2ccccc2)cc1 7.48%
CCN(CC)c1ccc(C(=O)NN)cc1 10%
CCN(CC)c1ccc(C(=S)NCc2ccccc2)cc1 9.69%
CC(C)(/C=N/NC(=O)CSCc1ccccc1Cl)CCC#N 4.57%
Cc1nc(NC(=O)C2CC2)sc1C(=O)Nc1ccccc1 12.6%
CCc1ccc(NS(=O)(=O)c2ccc3[nH]c(=O)[nH]c3c2)cc1 -4.35%
Cn1c(SCC(=O)NC2CCS(=O)(=O)C2)nnc1-c1ccco1 (centres undefined) -3.56%
O=C(CCNC(=O)c1ccccc1)NC1CCCc2ccccc21 (centres undefined) 6.57%
Cc1ccc(S(=O)(=O)NCCc2ccncc2)cc1[N+](=O)[O-] 2.26%
CCN(CC)S(=O)(=O)c1cccc(-c2n[nH]c(=S)n2/N=C/c2ccc(Br)cc2)c1 12.8%
CCN(CC)S(=O)(=O)c1cccc(-c2n[nH]c(=S)n2/N=C/c2ccc(OC)cc2)c1 8.14%
CC(=O)Nc1ccc(Oc2ccc(-c3noc(C)n3)cc2)cc1 10.9%
CC(NC(=O)Cc1cccc(C(F)(F)F)c1)c1ccc(F)cc1 (centres undefined) 0.98%
CCOC(=O)c1c(C)nsc1NC(=O)C1CCCCC1 -1.81%
CCOC(=O)c1sc(NC(=O)CC)nc1C 7.69%
CCOC(=O)c1sc(NC(C)=O)nc1C 6.36%
CCOC(=O)c1c(C)nsc1NCc1ccccc1 10.9%
O=C(NCCO)c1ccc(-c2nnc(N3CCOCC3)c3ccccc23)cc1 1.36%
O=C1CCc2cc(S(=O)(=O)Nc3ccc(F)cc3)cc3c2N1CC3 6.87%
N=C(N)c1ccccc1 2.01% and 4.94%
N=C(N)c1ccc(O)cc1 3.97%
O=[N+]([O-])c1ccc(C=CC=Cc2ccccc2)cc1 5.54%
O=[N+]([O-])/C=C\c1ccc(N2CCOCC2)cc1 24%
Cc1cccc(Cn2cc(/C=C/[N+](=O)[O-])c3ccccc32)c1 3.28%
O=[N+]([O-])/C=C/c1cn(Cc2ccccc2)c2ccccc12 4.89%
CS(=O)(=O)N(CC(=O)NCCSCc1ccco1)c1ccc(Cl)cc1 5.58%
Cc1ccc(N(CC2CO2)S(=O)(=O)c2ccc([N+](=O)[O-])cc2)cc1 (centres undefined) 4.81%
COC(=O)c1ccc(NC(=O)C2CCN(C(=O)Nc3ccccc3)CC2)cc1 5.55%
O=[N+]([O-])c1cc(C(F)(F)F)ccc1N1CCN(CCO)CC1 4.15%
O=[N+]([O-])c1ccc(N2CCCC2)c([N+](=O)[O-])c1 6.43%
Cc1nn(CC(=O)Nc2ccc3c(c2)OCCO3)c(C)c1[N+](=O)[O-] 0.26%
CCOC(=O)/C=C/c1cnn(-c2ccccc2)c1 6.95%
O=C(O)/C=C/c1cnn(-c2ccccc2)c1 2.55%
CCN=C1S/C(=C\c2cc(Cl)c(OC)c(OC)c2)C(=O)N1CC 4.7%
O=C(NNS(=O)(=O)c1ccc(F)cc1)c1ccc(O)cc1 6.98%
CCOC(=O)Cn1nnnc1CN1CCN(c2ccc(OC)cc2)CC1 14.7%
COc1ccc(Cn2nnnc2CN2CCOCC2)cc1 7.47%
C=CCN(c1ccccc1)S(=O)(=O)c1cccc(C(=O)Nc2ncccc2O)c1 -0.92%
Cc1ccc(N(C(=O)Cn2nnc(-c3ccccc3F)n2)C(C(=O)NC2CCCC2)c2ccncc2)cc1 (centres undefined) 6.05%
COc1ccc(OC)c(-c2csc(NC(=O)COC(=O)c3ccc(NC(=O)CC#N)cc3)n2)c1 5.16%
Cc1cc(C(=O)NC(C)C2CCCO2)cs1 (centres undefined) -7.59%
CCCn1c(=O)c2ccccc2n2c(SCC(N)=O)nnc12 18.7%
CCCn1c(=O)c2ccccc2n2c(SCCOc3ccccc3)nnc12 4.68%
Cc1ccc(NC(=O)CN(C)S(=O)(=O)c2ccc3c(c2)n(C)c(=O)c(=O)n3C)cc1 7.39%
CCOC(=O)C(=NC(C)CC)NNc1ccc(Br)cc1 (centres undefined) 9.58%
O=[N+]([O-])c1ccc(N2CCN(Cc3cccc([N+](=O)[O-])c3)CC2)cc1 0.8%
O=C(c1c(Cl)cccc1Cl)N1CCN(c2ncccn2)CC1 14.4%
O=[N+]([O-])c1cccc(CN2CCN(c3ncccn3)CC2)c1 25.4%
O=[N+]([O-])c1ccc(S(=O)(=O)N2CCN(Cc3ccco3)CC2)cc1 15.9%
O=C(c1c(Cl)cccc1Cl)N1CCCCCC1 7.13%
O=[N+]([O-])c1cccc(CN2CCCCCC2)c1 10.9%
O=C(CN1CCN(C(=O)c2ccco2)CC1)Nc1cccc([N+](=O)[O-])c1 4.6%
O=C(c1ccco1)N1CCN(Cc2cccc(F)c2)CC1 14.6%
